# Data as given in PubChem BioAssay (NCATS).
# Inconclusive results are not listed. Values without a mark were called inactive. Active and inactive are the calls of the source. Calls come from the whole dose curve; as a rule, active = well fitted cell-killing curve with a large enough effect; inconclusive = small, poorly fitted or top-dose-only effect, or effect the other way; inactive = no such curve, though single readings can be large or run the other way.
# Legend:
# [1] = Quantitative High-Throughput drug screen in 47 multiple myeloma cell lines against the NCATS MIPE library collection: MM1R_ATCC cell viability assay (AID 1918981); note: nearly all actives have a fitted effect of over 35% in size
# In short: (§1)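 Myeloma cells (500/well) treated with MIPE 4.0 compounds for 48 h at 37 °C, 5% CO2. Viability read as ATP via CellTiter-Glo luminescence after 5 min at RT; DMSO-only wells = 100%, media-only = 0% viability.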
# [2] = Quantitative High-Throughput drug screen in 47 multiple myeloma cell lines against the NCATS MIPE library collection: KMS28PE_JCRB cell viability assay (AID 1918983); note: nearly all actives have a fitted effect of over 35% in size
# In short: as §1
# [3] = Quantitative High-Throughput drug screen in 47 multiple myeloma cell lines against the NCATS MIPE library collection: OCIMY7_PLB cell viability assay (AID 1918987); settings: OCI-MY7 myeloma viability, CellTiter-Glo ATP, 48 h; viability (% of DMSO): at 45.8 µM (top of the series); note: nearly all actives have a fitted effect of over 65% in size
# In short: as §1
# [4] = Quantitative High-Throughput drug screen in 47 multiple myeloma cell lines against the NCATS MIPE library collection: OCIMY5_PLB cell viability assay (AID 1918988); note: nearly all actives have a fitted effect of over 65% in size
# In short: as §1
# [5] = Quantitative High-Throughput drug screen in 47 multiple myeloma cell lines against the NCATS MIPE library collection: XG6_PLB cell viability assay (AID 1919865); note: nearly all actives have a fitted effect of over 40% in size
# In short: as §1
# [6] = Quantitative High-Throughput drug screen in 47 multiple myeloma cell lines against the NCATS MIPE library collection: XG1_PLB cell viability assay (AID 1919866); note: nearly all actives have a fitted effect of over 35% in size
# In short: as §1
# [7] = Quantitative High-Throughput drug screen in 47 multiple myeloma cell lines against the NCATS MIPE library collection: VP6_DJ cell viability assay (AID 1919867); note: nearly all actives have a fitted effect of over 40% in size
# In short: as §1
# [8] = Quantitative High-Throughput drug screen in 47 multiple myeloma cell lines against the NCATS MIPE library collection: UTMC2_PLB cell viability assay (AID 1919868); settings: CellTiter-Glo ATP luminescence, 48 h; viability (% of DMSO control): at 45.8 µM (top of the series); note: nearly all actives have a fitted effect of over 55% in size
# In short: as §1
# [9] = Quantitative High-Throughput drug screen in 47 multiple myeloma cell lines against the NCATS MIPE library collection: PE2_PLB cell viability assay (AID 1919869); note: nearly all actives have a fitted effect of over 35% in size
# In short: as §1
# [10] = Quantitative High-Throughput drug screen in 47 multiple myeloma cell lines against the NCATS MIPE library collection: OPM2_DSMZ cell viability assay (AID 1919872); note: nearly all actives have a fitted effect of over 30% in size
# In short: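 qHTS of the MIPE 4.0 collection: 500 myeloma cells/well, 48 h drug exposure at 37C in 5% CO2, then CellTiter-Glo for 5 min at room temperature before luminescence reading.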
# [11] = Quantitative High-Throughput drug screen in 47 multiple myeloma cell lines against the NCATS MIPE library collection: KMS11_JCRBsus cell viability assay (AID 1919873); note: nearly all actives have a fitted effect of over 50% in size
# In short: as §1
# [12] = Quantitative High-Throughput drug screen in 47 multiple myeloma cell lines against the NCATS MIPE library collection: KMS28BM_JCRB cell viability assay (AID 1919874); note: nearly all actives have a fitted effect of over 35% in size
# In short: as §1
# [13] = Quantitative High-Throughput drug screen in 47 multiple myeloma cell lines against the NCATS MIPE library collection: KMS34_JCRB cell viability assay (AID 1918985); note: nearly all actives have a fitted effect of over 40% in size
# In short: as §1
# [14] = Quantitative High-Throughput drug screen in 47 multiple myeloma cell lines against the NCATS MIPE library collection: SKMM1_PLB cell viability assay (AID 1919863); settings: SKMM1 myeloma viability, CellTiter-Glo ATP, 48 h; viability: stronger effect = lower value; note: nearly all actives have a fitted effect of over 35% in size
# In short: as §1
# [15] = Quantitative High-Throughput drug screen in 47 multiple myeloma cell lines against the NCATS MIPE library collection: PCM6_Riken cell viability assay (AID 1919870); note: nearly all actives have a fitted effect of over 30% in size
# In short: as §1
# [16] = Quantitative High-Throughput drug screen in 47 multiple myeloma cell lines against the NCATS MIPE library collection: RPMI8226_ATCC cell viability assay (AID 1919871); note: nearly all actives have a fitted effect of over 30% in size
# In short: as §1
# [17] = Quantitative High-Throughput drug screen in 47 multiple myeloma cell lines against the NCATS MIPE library collection: OPM1_PLB cell viability assay (AID 1918989); note: nearly all actives have a fitted effect of over 40% in size
# In short: as §1
# [18] = Quantitative High-Throughput drug screen in 47 multiple myeloma cell lines against the NCATS MIPE library collection: U266_ATCC cell viability assay (AID 1919864); note: nearly all actives have a fitted effect of over 35% in size
# In short: as §1
# Potency is the fitted concentration of half-maximal effect.
SMILES,Potency [1],Potency [2],Potency [3],Potency [4],Potency [5],Potency [6],Potency [7],Potency [8],Potency [9],Potency [10],Potency [11],Potency [12],Potency [13],viability [14],Potency [15],Potency [16],Potency [17],Potency [14],Potency [18]
C[C@@]1(C(=O)Nc2ccc(F)nc2)CCCN1c1nc(Nc2cc(C3CC3)[nH]n2)c2cccn2n1,0.0166 µM (active),0.0296 µM (active),0.0743 µM (active),0.118 µM (active),0.0332 µM (active),0.0743 µM (active),0.0372 µM (active),0.0118 µM (active),11.8 µM (active),7.43 µM (active),0.0296 µM (active),0.0372 µM (active),,,,,,,
CN(C)CCOc1cc(-c2cn[nH]c2)ccc1NC(=O)C1COc2ccccc2O1 (stereo not given),13.2 µM (active),13.2 µM (active),,,,2.35 µM (active),,6.62 µM (active),16.6 µM (active),,,,9.35 µM (active),131%,4.69 µM (active),inactive,,,
CC1(C)C(N(O)C(=O)Nc2ccc(Cl)cc2)N(c2ccc(Cl)cc2)C(=O)N1CC(=O)NN=CC=Cc1ccc([N+](=O)[O-])o1 (stereo not given),5.26 µM (active),8.33 µM (active),5.9 µM (active),7.43 µM (active),10.5 µM (active),8.33 µM (active),8.33 µM (active),13.2 µM (active),6.62 µM (active),18.7 µM (active),6.62 µM (active),8.33 µM (active),7.43 µM (active),,9.35 µM (active),11.8 µM (active),11.8 µM (active),13.2 µM (active),10.5 µM (active)
C[C@@H]1[C@H](O)[C@@H](C)C=CC=CC=CC=CC=CC=CC=C[C@H](O[C@@H]2O[C@H](C)[C@H](O)[C@H](N)[C@@H]2O)C[C@@H]2O[C@](O)(C[C@@H](O)C[C@@H](O)[C@H](O)CC[C@@H](O)C[C@@H](O)CC(=O)O[C@H]1C)C[C@H](O)[C@@H]2C(=O)O,16.6 µM (active),inactive,11.8 µM (active),4.18 µM (active),inactive,2.96 µM (active),3.72 µM (active),,,,,,11.8 µM (active),,3.32 µM (active),,,5.26 µM (active),
COc1cc2c(cc1OC)CC(=O)N(CCCN(C)C[C@H]1Cc3cc(OC)c(OC)cc31)CC2,11.8 µM (active),inactive,inactive,16.6 µM (active),inactive,inactive,,,,inactive,,inactive,,,inactive,11.8 µM (active),,,16.6 µM (active)
c1cc(OCCN2CCCCC2)cc(-c2n[nH]c3ccc(-c4ncn[nH]4)cc23)c1,26.4 µM (active),16.6 µM (active),5.26 µM (active),,5.26 µM (active),8.33 µM (active),11.8 µM (active),,10.5 µM (active),,16.6 µM (active),,20.9 µM (active),,16.6 µM (active),,,,
